According to PubChem BioAssay AID1159580 (chemical genetic matrix, 2015):
Screen size: about 5,500 compounds; about 2,000 (36%) were called active. Another 18% or so got no clear call; they are omitted. Rule as the data show it: active = normalized growth mostly below about 0.91 (no sharp cut-off); inconclusive = no clear call, values can overlap the other calls; inactive = mostly above about 0.92. Some of the results follow.

Assay: chemical genetic growth profiling, strain panel (AID 1159580);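 also: tested at 20 µM; growth read once vehicle control cultures reached saturation at 30 °C; 1 = growth at the plate median or of vehicle wells; lower values mean less growth of the strain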
Details: growth OD

Measured: normalized growth

NC[C@@H]1O[C@H](O[C@@H]2[C@@H](CO)OC(O[C@@H]3[C@@H](O)[C@H](N)C[C@H](N)[C@H]3O[C@H]3O[C@H](CO)[C@@H](O)[C@H](O)[C@H]3N)[C@@H]2O)[C@H](N)[C@@H](O)[C@@H]1O (stereo partly drawn)
inactive: S. cerevisiae deletion strains, locus YJR043C, strain POL32, hits give low values 0.936 | S. cerevisiae deletion strains, locus YJR066W, strain TOR1, hits give low values 0.945 | S. cerevisiae deletion strains, locus YKL009W, strain mrt4, hits give low values 0.982 | S. cerevisiae deletion strains, locus YKL068W, hits give low values 0.993 | S. cerevisiae deletion strains, locus YKL085W, strain MDH1 (second series), hits give low values 0.995 | S. cerevisiae deletion strains, locus YKL085W, strain MDH1, hits give low values 0.995 | S. cerevisiae deletion strains, locus YKL160W, strain elf1, hits give low values 0.996 | S. cerevisiae deletion strains, locus YKL190W, strain CNB1, hits give low values 0.988 | S. cerevisiae deletion strains, locus YKR001C, strain vps1, hits give low values 0.988 | S. cerevisiae deletion strains, locus YKR026C, strain gcn3, hits give low values 0.992 | S. cerevisiae deletion strains, locus YKR091W, strain srl3, hits give low values 0.989 | S. cerevisiae deletion strains, locus YLL001W, strain dnm1, hits give low values 0.985 | S. cerevisiae deletion strains, locus YLL026W, hits give low values 0.987 | S. cerevisiae deletion strains, locus YLL041C, strain sdh2, hits give low values 0.993 | S. cerevisiae deletion strains, locus YLR027C, strain aat2, hits give low values 0.987 | S. cerevisiae deletion strains, locus YLR039C, strain RIC1, hits give low values 0.983 | S. cerevisiae deletion strains, locus YLR058C, strain SHM2, hits give low values 0.978 | S. cerevisiae deletion strains, locus YLR102C, strain apc9, hits give low values 0.989 | S. cerevisiae deletion strains, locus YLR113W, strain HOG1, hits give low values 0.952 | S. cerevisiae deletion strains, locus YLR221C, strain rsa3, hits give low values 0.991 | S. cerevisiae deletion strains, locus YLR258W, strain gsy2, hits give low values 0.993 | S. cerevisiae deletion strains, locus YLR262C, strain YPT6 (second series), hits give low values 1.01 | S. cerevisiae deletion strains, locus YLR262C, strain YPT6, hits give low values 0.973 | S. cerevisiae deletion strains, locus YLR268W, strain sec22, hits give low values 0.986 | S. cerevisiae deletion strains, locus YLR320W, strain mms22, hits give low values 0.997 | S. cerevisiae deletion strains, locus YLR330W, strain CHS5, hits give low values 0.998 | S. cerevisiae deletion strains, locus YLR342W, strain FKS1 (second series), hits give low values 1.09 | S. cerevisiae deletion strains, locus YLR342W, strain FKS1, hits give low values 0.992 | S. cerevisiae deletion strains, locus YLR357W, strain rsc2, hits give low values 0.992 | S. cerevisiae deletion strains, locus YLR370C, strain arc18, hits give low values 0.992 | S. cerevisiae deletion strains, locus YLR371W, strain rom2, hits give low values 1 | S. cerevisiae deletion strains, locus YLR384C, strain iki3, hits give low values 0.99 | S. cerevisiae deletion strains, locus YLR418C, strain cdc73, hits give low values 1.01 | S. cerevisiae deletion strains, locus YML016C, strain PPZ1, hits give low values 0.992 | S. cerevisiae deletion strains, locus YML032C, strain rad52, hits give low values 0.98 | S. cerevisiae deletion strains, locus YML120C, strain ndi1, hits give low values 0.988 | S. cerevisiae deletion strains, locus YML124C, strain tub3, hits give low values 0.985 | S. cerevisiae deletion strains, locus YMR058W, strain fet3, hits give low values 0.988 | S. cerevisiae deletion strains, locus YMR078C, strain ctf18, hits give low values 0.989 | S. cerevisiae deletion strains, locus YMR125W, strain sto1, hits give low values 0.998 | S. cerevisiae deletion strains, locus YMR129W, hits give low values 0.998 | S. cerevisiae deletion strains, locus YMR205C, strain PFK2, hits give low values 0.994 | S. cerevisiae deletion strains, locus YMR223W, strain ubp8, hits give low values 1.01 | S. cerevisiae deletion strains, locus YMR231W, strain pep5, hits give low values 1 | S. cerevisiae deletion strains, locus YMR307W, strain GAS1, hits give low values 1.07 | S. cerevisiae deletion strains, locus YNL067W, strain RPL9B, hits give low values 0.97 | S. cerevisiae deletion strains, locus YNL071W, strain lat1, hits give low values 0.987 | S. cerevisiae deletion strains, locus YNL183C, strain NPR1, hits give low values 0.939 | S. cerevisiae deletion strains, locus YNL209W, strain ssb2, hits give low values 0.999 | S. cerevisiae deletion strains, locus YNL233W, strain BNI4, hits give low values 0.995 | S. cerevisiae deletion strains, locus YNL248C, strain rpa49, hits give low values 0.988 | S. cerevisiae deletion strains, locus YNL250W, strain rad50, hits give low values 0.991 | S. cerevisiae deletion strains, locus YNL271C, strain bni1, hits give low values 0.986 | S. cerevisiae deletion strains, locus YNL298W, strain CLA4, hits give low values 0.989 | S. cerevisiae deletion strains, locus YNL307C, strain MCK1, hits give low values 0.983 | S. cerevisiae deletion strains, locus YNL322C, strain KRE1 (second series), hits give low values 0.989 | S. cerevisiae deletion strains, locus YNR049C, strain mso1, hits give low values 0.993 | S. cerevisiae deletion strains, locus YNR052C, strain pop2, hits give low values 0.998 | S. cerevisiae deletion strains, locus YOL006C, strain TOP1, hits give low values 0.932 | S. cerevisiae deletion strains, locus YOL012C, strain htz1 1.06 | S. cerevisiae deletion strains, locus YOL147C, strain pex11, hits give low values 1 | S. cerevisiae deletion strains, locus YOR001W, strain rrp6, hits give low values 0.985 | S. cerevisiae deletion strains, locus YOR061W, strain CKA2, hits give low values 0.973 | S. cerevisiae deletion strains, locus YOR069W, strain VPS5, hits give low values 0.998 | S. cerevisiae deletion strains, locus YOR070C, strain gyp1, hits give low values 0.995 | S. cerevisiae deletion strains, locus YOR080W, strain dia2, hits give low values 0.989 | S. cerevisiae deletion strains, locus YOR083W, strain WHI5, hits give low values 0.993 | S. cerevisiae deletion strains, locus YOR106W, strain vam3, hits give low values 0.995 | S. cerevisiae deletion strains, locus YOR136W, strain idh2, hits give low values 0.98 | S. cerevisiae deletion strains, locus YOR144C, strain elg1, hits give low values 0.999 | S. cerevisiae deletion strains, locus YOR184W, strain ser1, hits give low values 0.972 | S. cerevisiae deletion strains, locus YOR231W, strain MKK1, hits give low values 0.965 | S. cerevisiae deletion strains, locus YOR265W, strain rbl2, hits give low values 0.992 | S. cerevisiae deletion strains, locus YOR270C, strain vph1, hits give low values 0.966 | S. cerevisiae deletion strains, locus YOR290C, strain snf2, hits give low values 0.989 | S. cerevisiae deletion strains, locus YOR316C, strain cot1, hits give low values 0.979 | S. cerevisiae deletion strains, locus YPL051W, strain arl3, hits give low values 0.989 | S. cerevisiae deletion strains, locus YPL078C, strain atp4, hits give low values 0.99 | S. cerevisiae deletion strains, locus YPL106C, strain sse1, hits give low values 0.967 | S. cerevisiae deletion strains, locus YPL240C, strain hsp82, hits give low values 0.997 | S. cerevisiae deletion strains, locus YPL241C, strain CIN2, hits give low values 0.998 | S. cerevisiae deletion strains, locus YPL256C, strain CLN2, hits give low values 0.968 | S. cerevisiae deletion strains, locus YPR119W, strain clb2, hits give low values 0.99 | S. cerevisiae deletion strains, locus YPR141C, strain kar3, hits give low values 0.988 | S. cerevisiae deletion strains, locus YPR163C, strain tif3, hits give low values 0.998 | S. cerevisiae deletion strains, locus YPR167C, strain met16, hits give low values 0.999 | S. cerevisiae deletion strains, strain wtn01, hits give low values 1.02 | S. cerevisiae strains, strain wild type, hits give low values 0.988
